PI5P4Ka inh: inhibitors of human PI5P4K alpha | P48426 | PI5P4Kalpha enzyme, ADP-Glo luminescence, 60 min; active compounds read low | max response, % | hit rate 1.2% among 330,000; active = max response of -50% or lower; inconclusive = between -30% and -50%; inactive = -30% or higher; also: value at the top dose of about 77 µM
Target sequence (P48426 whole entry, looked up): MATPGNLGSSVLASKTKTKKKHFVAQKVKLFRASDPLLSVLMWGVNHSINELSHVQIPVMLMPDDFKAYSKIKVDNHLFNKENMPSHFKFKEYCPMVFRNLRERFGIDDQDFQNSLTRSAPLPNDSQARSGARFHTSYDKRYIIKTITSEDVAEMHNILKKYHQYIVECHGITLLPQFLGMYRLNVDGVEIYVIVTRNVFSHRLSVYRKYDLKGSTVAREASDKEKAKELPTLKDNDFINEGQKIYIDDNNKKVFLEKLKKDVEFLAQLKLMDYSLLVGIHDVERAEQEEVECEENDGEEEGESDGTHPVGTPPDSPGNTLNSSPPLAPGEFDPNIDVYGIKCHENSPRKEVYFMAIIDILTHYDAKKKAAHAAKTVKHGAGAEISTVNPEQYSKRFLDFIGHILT
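PI5P4Kalpha ADP-Glo assay; 5 microM ATP final; 60 min RT reaction; HEPES pH 7.4/EGTA/CHAPS, 5% DMSO; controls lacking substrate or enzyme; luminescent end-point.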
HP1b chromo inh: inhibitors of HP1-beta chromodomain binding to methylated histone tails; P83916; AlphaScreen HP1-beta / biotin-H3K9me3 peptide binding; Potency, µM (top dose mostly 114 µM), hits mostly inhibitors; hit rate 0.56% among 390,000; also: nearly all actives have a fitted effect of over 70% in size
Target sequence (P83916 whole entry, looked up): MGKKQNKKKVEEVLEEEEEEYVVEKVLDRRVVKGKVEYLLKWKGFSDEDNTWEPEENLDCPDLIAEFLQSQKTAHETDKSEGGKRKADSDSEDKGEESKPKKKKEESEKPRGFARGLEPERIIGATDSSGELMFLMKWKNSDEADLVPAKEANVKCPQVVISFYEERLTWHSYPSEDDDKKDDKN
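Compound inhibition of the preformed complex between 50 nM HP1-beta and 50 nM biotinylated H3K9me3 peptide was read by AlphaScreen. Buffer was PBS pH 7.4 with 0.01% Tween-20. Incubations ran 30 min at room temperature, with 10 ug/mL donor/acceptor beads.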
BAZ2B block: inhibitors of human BAZ2B bromodomain | Q9UIF8 | AlphaScreen BAZ2B-H3K14Ac peptide displacement | Potency, µM (top dose mostly 114 µM), actives largely listed as inhibitors | hit rate 4.4% among 360,000 | AID 504333; also: nearly all actives have a fitted effect of over 60% in size
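In this displacement format the biotinylated H3(5-23) peptide acetylated at Lys14 serves as ligand at 50 nM, with BAZ2B at 50 nM in PBS pH 7.4 containing 0.01% Tween-20. Donor and acceptor beads are 10 ug/mL final.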
PLK1 PBD block: PLK1 (human) polo-box domain binding inhibition; P53350; hit rate 2.8% among 360,000; Potency, µM, usual class: inhibitors; AID 720504; Plk1 PBD binding of FITC phosphopeptide, fluorescence polarization; also: series mostly up to about 57 µM; nearly all actives have a fitted effect of over 65% in size
G9a block: G9a (human) methyltransferase inhibition; G9a H3K9 monomethylation, AlphaScreen, 2 h; AID 504332; Potency, µM (highest dose often 102 µM), hits mostly inhibitors; hit rate 8.8% among 350,000; also: nearly all actives have a fitted effect of over 75% in size
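Enzyme 20 nM + cpd, 15 min RT; add b-H3K9 pep 500 nM / SAM 20 uM; 2 h RT; anti-H3K9me1 Ab 0.5 ug/mL + SA donor / anti-rabbit acceptor beads 20 ug/mL each, 10 min; AlphaScreen read.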
JMJD2A Tudor: inhibitors of human JMJD2A Tudor domain. O75164. AlphaScreen JMJD2A-Tudor / H3K4me3 peptide binding. Potency, µM (highest dose often 114 µM), usual class: inhibitors. hit rate 4.4% among 390,000. AID 504339; also: nearly all actives have a fitted effect of over 50% in size
Large screens that a line does not name were inactive. In the library only some 12% were active in any assay of this set; here they are far more common. Unless noted, calls follow the shape of the dose curve; as a rule, active = well fitted curve in the direction sought with a large enough effect; inconclusive = small, poorly fitted or top-dose-only effect, or another doubt; inactive = no such curve, though single readings can be large; an effect the other way counts as inactive or inconclusive.

COc1ccc(NS(=O)(=O)c2cc(OC)ccc2OC)cc1	none (no result: BAZ2B block, G9a block)
Cc1cccc(OCC(=O)Nc2ccc(N3CCN(C(=O)c4ccco4)CC3)cc2)c1	G9a block 79µM (no result: PI5P4Ka inh)
CCOc1cc(N2CCOCC2)c(OCC)cc1NC(=O)Cn1cnnn1	none (no result: BAZ2B block, G9a block)
Cc1ccc2c(c1)S/C(=C/c1ccc[n+](C)c1)N2CCO	G9a block 14µM, JMJD2A Tudor 25µM
CC(CCc1ccccc1)NC(=O)CN1CCN(c2ccc(O)cc2)CC1 (stereo not drawn)	HP1b chromo inh 89µM, BAZ2B block inconclusive, G9a block 7.9µM, JMJD2A Tudor 45µM
CCCC1=C(C(=O)OCC)C(c2ccc(F)cc2)n2ncnc2N1 (stereo not drawn)	G9a block inconclusive
COc1cccc(NC(=O)CN2CCN(CC(=O)Nc3ccc(F)cc3)CC2)c1	G9a block 35µM
Cn1cnnc1SCC(=O)c1ccco1	G9a block 45µM (no result: PI5P4Ka inh)
Cc1cc(C(=O)COc2nncc3ccccc23)c(C)n1C	G9a block 79.4µM
Cc1cccc(N=NC(=S)NNc2cccc(C)c2)c1	HP1b chromo inh 44.7µM, PLK1 PBD block inconclusive, JMJD2A Tudor 25.1µM (no result: BAZ2B block, G9a block)
C=CCn1nc([N+](=O)[O-])nc1Sc1cccc2cccnc12	PLK1 PBD block 7.52µM
O=C(CN1C(=O)NC2(CCCC2)C1=O)Nc1cc(Cl)ccc1N1CCCC1	none (no result: G9a block)
CCOc1ccccc1OCCC(=O)OCC(=O)Nc1c(C)cc(C)cc1C	none
NS(=O)(=O)c1ccc(CCNC(=O)CSc2nc3ccsc3c(=O)n2C2CC2)cc1	G9a block 70.8µM
O=C(/C=C/c1ccc(Br)cc1)c1ccc(NC(=O)c2ccco2)cc1	BAZ2B block inconclusive
C[C@@H]1COC(=O)[C@@H](Cc2ccc(F)cc2)C/C=C\C[C@@H](CC(=O)NCCO)C(=O)N1	none (no result: BAZ2B block, G9a block)
Cc1cc(NC(=O)c2ccc(Br)o2)cc(-c2nc3ccccc3o2)c1O	none (no result: PI5P4Ka inh, PLK1 PBD block)
O=C(NCc1ccc(F)cc1)C1CCCN1C(=O)Nc1cccc(F)c1 (stereo not drawn)	none
CCOC(=O)CC1C(=O)NCCN1c1nc2ccc(C)cn2c(=O)c1/C=C1\SC(=S)N(C(C)CC)C1=O (stereo not drawn)	BAZ2B block 28µM (no result: PI5P4Ka inh, HP1b chromo inh, PLK1 PBD block, G9a block, JMJD2A Tudor)
O=C(NNc1ccccc1[N+](=O)[O-])Nc1cccc(Cl)c1	BAZ2B block 89µM, PLK1 PBD block 21µM, JMJD2A Tudor inconclusive
Cc1cc(=O)n(Cc2cccc(Br)c2)c2c1c(C)nn2-c1ccccc1	none (no result: PI5P4Ka inh, PLK1 PBD block)
O=C(O)/C=C/c1cn(Cc2ccccc2)nc1-c1ccc(Cl)cc1	none
CN(C)CCN(C(=O)c1ccc(Br)s1)c1nc2cc3c(cc2s1)OCCO3	G9a block inconclusive (no result: BAZ2B block)
CCN1CCN(CCNC(=O)c2ccc(/C=C3/Sc4ccccc4N(Cc4ccccc4C)C3=O)cc2)CC1	BAZ2B block inconclusive, G9a block inconclusive
COc1cc(-n2nnnc2SC)c(OC)cc1Cl	none
CCOC(=O)N1CCN(C(=O)C2CCN(C(=O)c3ccccc3C)CC2)CC1	PI5P4Ka inh -79, HP1b chromo inh 7.9µM, PLK1 PBD block 3.4µM, JMJD2A Tudor 7.1µM (no result: BAZ2B block, G9a block)
O=C(CN1CCN(C2CCCCC2)CC1)c1ccc2cc[nH]c2c1	G9a block 28.2µM
O=C(c1cccc(S(=O)(=O)Nc2ccccc2Cl)c1)N1CCCCCC1	none
COc1ccc(N2CCN(C(=S)NC(=O)c3cccs3)CC2)c([N+](=O)[O-])c1	HP1b chromo inh inconclusive, BAZ2B block inconclusive, G9a block 31.6µM, JMJD2A Tudor 50.1µM
Cc1cccc(CSc2ccc3nnc(CCNS(=O)(=O)c4ccccc4)n3n2)c1	none (no result: PI5P4Ka inh, PLK1 PBD block)
Cc1ccc2sc(N(CCCN(C)C)C(=O)c3ccc(S(=O)(=O)N(C)Cc4ccccc4)cc3)nc2c1C	HP1b chromo inh inconclusive, G9a block 10µM, JMJD2A Tudor inconclusive
COc1ccc2c(c1)CCc1c(C(=O)NCC(C)C)noc1-2	none
C=C(c1ccc(OCCO)cc1)c1ccc(OCCO)cc1	PLK1 PBD block 27µM
Cc1ccc(CNC(=O)c2ccc(CSCc3c(F)cccc3Cl)o2)cc1	none (no result: PI5P4Ka inh, PLK1 PBD block)
Fc1ccc(C2c3[nH]c4ccccc4c3CCN2Cc2cccn2-c2ncccn2)cc1 (stereo not drawn)	none (no result: G9a block)
CCN(C(=O)COC(=O)CSc1ccc([N+](=O)[O-])cc1)C1CCS(=O)(=O)C1 (stereo not drawn)	HP1b chromo inh 50.1µM, PLK1 PBD block 7.52µM, JMJD2A Tudor 35.5µM
COc1ccccc1N1CCN(c2ncc3c(n2)CCN(Cc2ccc(C)s2)C3)CC1	BAZ2B block inconclusive, JMJD2A Tudor inconclusive (no result: PI5P4Ka inh, PLK1 PBD block)
CC(C)[C@H](NC(=O)OC(C)(C)C)c1nnc(S(=O)(=O)Cc2c(F)cccc2Cl)o1	PLK1 PBD block 9.5µM, G9a block inconclusive (no result: PI5P4Ka inh)
Cc1ccc(-c2nsc(NC(=O)c3oc4cc(C)c(Cl)cc4c3C)n2)cc1	none (no result: PI5P4Ka inh, PLK1 PBD block)
COc1ccc(OC)c(NC(=S)N(CCc2c(C)[nH]c3ccccc23)Cc2cccs2)c1	BAZ2B block inconclusive, G9a block 56µM, JMJD2A Tudor inconclusive
CNC(=O)c1sc(-c2cccs2)nc1C	G9a block 45µM (no result: BAZ2B block)
Cc1cc(C(=O)COC(=O)c2ccco2)c(C)n1Cc1ccco1	PI5P4Ka inh -55, HP1b chromo inh inconclusive, G9a block inconclusive, JMJD2A Tudor inconclusive (no result: BAZ2B block)
COc1ccc2nc(SCC(=O)Nc3cc(OC)c(OC)cc3C(=O)O)c(C)cc2c1	PLK1 PBD block 30µM, G9a block 56µM, JMJD2A Tudor inconclusive
COc1ccc(N2CCN(C(=O)c3cc(-c4ccc(F)cc4)[nH]c3C)CC2)cc1	HP1b chromo inh inconclusive, BAZ2B block 44.7µM, G9a block 44.7µM, JMJD2A Tudor 44.7µM
CCN(CC(=O)Nc1ccc(NC(C)=O)cc1)C(=O)Cc1coc2cc(C)c(C)cc12	G9a block 50µM
CCc1nc(N2CCC(C)CC2)c2oc3ccccc3c2n1	G9a block 40µM (no result: PI5P4Ka inh)
CCCCN1CCCc2cc(CN(CCCN3CCOCC3)C(=O)Nc3ccc(CC)cc3)ccc21	BAZ2B block inconclusive, G9a block 8.91µM, JMJD2A Tudor 7.94µM (no result: PI5P4Ka inh, PLK1 PBD block)
COCCNC(=O)C1CCCN(C(=O)c2ccc(C(F)(F)F)nc2C)CC1 (stereo not drawn)	none (no result: HP1b chromo inh, BAZ2B block, G9a block, JMJD2A Tudor)
Cn1c(=O)cnc2cnc(Nc3ccccc3)nc21	none (no result: PI5P4Ka inh, HP1b chromo inh, BAZ2B block, PLK1 PBD block, JMJD2A Tudor)
COc1cc(OC)nc(Oc2ccccc2C=O)n1	none (no result: BAZ2B block, G9a block)
